The whole screen tested about 200,000 compounds, of which about 4,500 (2.2%) were called active. Not shown: some 12% with an inconclusive outcome. The full list was thinned out, with actives kept by preference. A number with no mark means an inactive call. Calls come from the whole dose curve; as a rule, active = well fitted inhibition curve with a large enough effect; inconclusive = small, poorly fitted or top-dose-only effect, or effect the other way; inactive = flat fitted curve, though single readings scatter.
What follows are compounds tested against Cruzipain (Trypanosoma cruzi) (UniProt P25779) (assay: qHTS Assay for Promiscuous and Specific Inhibitors of Cruzain (without detergent)). Conditions: purified cruzain, Z-FR-AMC fluorescence, no detergent.
Outline: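 Purified cruzain at 1.5 nM, pre-incubated 15 min with compound at room temperature in 100 mM sodium acetate pH 5.5, 5 mM DTT, 0.00005% Triton X-100. Reaction started with 2 uM Z-FR-AMC; AMC fluorescence increase over 60 s gives rate.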
Note: nearly all actives have a fitted effect of over 40% in size.
Potency is the fitted concentration of half-maximal effect.
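Throughout, for max response, negative = inhibition: plate controls were enzyme without inhibitor for no effect and buffer without enzyme for full effect.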

Chain of Cruzipain (Trypanosoma cruzi) (P25779 123-467 limits assumed): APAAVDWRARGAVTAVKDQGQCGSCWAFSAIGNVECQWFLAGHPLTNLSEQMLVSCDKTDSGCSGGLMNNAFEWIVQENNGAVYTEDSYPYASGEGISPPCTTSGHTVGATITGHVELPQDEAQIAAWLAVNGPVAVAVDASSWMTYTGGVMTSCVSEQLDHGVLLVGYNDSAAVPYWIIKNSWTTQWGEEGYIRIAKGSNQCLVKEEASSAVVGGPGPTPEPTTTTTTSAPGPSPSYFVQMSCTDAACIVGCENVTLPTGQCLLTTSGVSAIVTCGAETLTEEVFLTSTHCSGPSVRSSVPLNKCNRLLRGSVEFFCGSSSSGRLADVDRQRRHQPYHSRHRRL

Structure (SMILES)	max response, negative = inhibition [%]	Potency
Cc1cccc(NC(=O)/C(=C\c2ccco2)NC(=O)c2ccccc2)c1	4.33	–
COc1ccc(NC(=S)NCc2cccs2)c(OC)c1	1.46	–
O=C(ON=C1CCN(S(=O)(=O)c2ccccc2)CC1)c1ccc(Cl)cc1	20.4	–
COc1ccc(C(=O)Nc2ccc(-n3nncc3-c3ccccc3)cc2)cc1OC	25.3	–
O=C(COc1ccc2ccccc2c1)N1CCN(C(=O)c2cccs2)CC1	12.1	–
Cc1c(C)n(Cc2ccc(Cl)cc2)c2ccc(C(=O)NCCc3ccc(S(N)(=O)=O)cc3)cc12	-27.4	–
O=C(Nc1ccc2c(c1)CCC2)c1cccc(S(=O)(=O)N2CCN(c3ccc(F)cc3)CC2)c1	–	20 µM (active)
COc1ccc(NC(=O)CSc2nccn2Cc2ccc3c(c2)OCO3)cc1	-5.6	–
O=C(CC1(O)C(=O)N(CN2CCOCC2)c2ccccc21)c1ccccc1 (stereo not drawn)	2.42	–
O=C(NCCCc1ccccc1)c1ccc2c(c1)sc1nc(-c3ccc(F)cc3)cn12	4.05	–
COc1ccc(C)cc1Nc1nc2ccccc2c2nnc(C)n12	-0.388	–
C=CC(C1=CC(=O)C=CC1=O)c1ccc(O)cc1 (stereo not drawn)	-6.77	–
CCOC(=O)c1c(NC(=S)NC(=O)c2ccco2)sc2c1CCCC2	–	12.6 µM (active)
O=C(CSc1nc2ccccc2[nH]1)c1cccs1	-7.22	–
Cc1ccc(NC(=O)COc2ccc(-n3ccnc3)cc2)cc1Cl	3.27	–
Cc1ccc(CNC(=O)CCC(=O)N2CC(C)Sc3ccccc32)cc1 (stereo not drawn)	3.17	–
CCCCC(=O)Nc1nc(C)c(-c2csc(Nc3ccc(Cl)cc3)n2)s1	–	7.94 µM (active)
COc1cccc(C(=O)c2cc3ccc(O)cc3oc2=O)c1	-3.19	–
COc1cccc(/C=N\NC(=O)C2=NNC(=O)C2C)c1O (stereo not drawn)	14.7	–
COc1cccc(NC(=O)Cn2c(=O)cc(C)c3c(C)nn(-c4cccc(F)c4)c32)c1	-8.29	–
Cc1cccc(C(=O)OCC(=O)Nc2sc3c(c2C#N)CCC3)c1	–	25.1 µM (active)
Cc1cc(C)c(NC(=O)CS(=O)CC(=O)Nc2cccnc2)c(C)c1 (stereo not drawn)	-6.14	–

Structure (SMILES)	max response, negative = inhibition [%]	Potency
O=C(CSc1nc(Nc2ccc(F)c(F)c2)c2ccccc2n1)c1ccc(Cl)cc1	-24.6	–
Cc1ccccc1NC(=O)Cn1c(=O)n(Cc2ccco2)c(=O)c2ccc(C(=O)NC3CCCC3)cc21	4.88	–
CCOc1ccc(-c2cc3c(=O)n(CC(=O)NCc4ccc(OC)cc4)ccn3n2)cc1	4.06	–
COc1ccccc1-c1nc(C(F)(F)F)c(OC)o1	-2.62	–
Cc1ccc(C(=O)Nc2nc(-c3ccccc3)ns2)cc1	5.68	–
CCOC(=O)c1c(NC(=O)C2CCN(S(=O)(=O)c3ccc(Cl)cc3)CC2)sc2c1CCCC2	–	15.8 µM (active)
O=C(NCC12CC3CC(CC(C3)C1)C2)c1cc2nc(-c3ccccc3)cc(C(F)(F)F)n2n1	-1.29	–
COc1cc(OC)c(N(C)C(=O)c2cc3c(=O)oc4ccccc4c3s2)cc1Cl	6.95	–
CCC(C)(C)n1nnnc1C(c1ccccc1OC)N1CCSCC1 (stereo not drawn)	1.47	–
Cc1ccc(C(=O)NCCSc2c(C)[nH]c3ccccc23)cc1C	13.2	–
CCc1ccc(S(=O)(=O)c2nnn3c2nc(NCc2ccccc2OC)c2cc(Cl)ccc23)cc1	-14.3	–
Cc1ccc(-c2nn(-c3ccccc3)cc2/C=N/NC(=O)c2ccc3c(c2)OCO3)cc1	–	25.1 µM (active)
COc1ccc(CCNc2ncnc3onc(-c4ccc(Cl)cc4)c23)c(OC)c1	-2.97	–
Cc1ccc(NC(=O)Cn2c(=O)n(-c3ccccc3)c(=O)c3c4c(sc32)CCCC4)cc1	-7.31	–
CN(C)c1ccc(NC(=S)N(CCc2ccccc2)C2CC(=O)N(c3c(Cl)cccc3Cl)C2=O)cc1 (stereo not drawn)	–	15.8 µM (active)
CC(C)CNS(=O)(=O)c1ccc(OCC(=O)Nc2ccc3c(c2)OCO3)c(Cl)c1	-2.91	–
Cc1cc(C(=O)OCC(=O)N2c3ccccc3NC(=O)C2(C)C)c(C)n1-c1ccccc1	-5.2	–
CNc1nc(-c2ccccc2OC)nc2ccccc12	-18.4	–
COc1ccccc1C(=O)OCc1cc(=O)n2nc(-c3cccs3)sc2n1	-3.73	–
CCOC(=O)c1cc2c(=O)n3ccccc3nc2n(CCCOC)c1=NC(=O)C(C)Oc1ccccc1 (stereo not drawn)	-4.02	–
Cc1cc(C)n(-c2c(F)c(F)c(COC(=O)c3ccccc3)c(F)c2F)n1	2.62	–
COC(=O)c1cc(NC(=O)CCc2c(C)nc3c4c(C)cc(C)nc4nn3c2C)cc(C(=O)OC)c1	-14.1	–

Structure (SMILES)	max response, negative = inhibition [%]	Potency
COC(=O)c1cccc(Cn2nnc3sc4c(c3c2=O)CCC(C(C)(C)C)C4)c1 (stereo not drawn)	2.87	–
CC(C)Oc1c(Br)cc(Br)cc1/C=N/NC(N)=S	–	0.158 µM (active)
c1ccc2sc(SCCSc3nc4ccccc4s3)nc2c1	-3.12	–
Cc1ccc(N/C=C/C(=O)c2ccccc2)cc1C	-22.6	–
O=C1Nc2ccccc2C12Nc1ccccc1S2 (stereo not drawn)	–	25.1 µM (active)
CC(C)OCCCNc1ncnc2c1[nH]c1ccc(F)cc12	-22.4	–
Cc1ccsc1C(=O)OCC(=O)c1cc2ccccc2o1	2.71	–
CC(=O)Nc1ccc(NC(=O)c2cc3sccc3n2Cc2ccc(F)cc2)cc1	23.5	–
Cc1ccc(-c2cc(C(=O)Oc3ccccc3Cl)no2)cc1C	0.973	–
COc1ccc2[nH]c(C)c(CCN(Cc3cccs3)C(=S)Nc3ccccc3OC)c2c1	–	15.8 µM (active)
COc1ccc(NC(=O)Cn2nnc(C(=O)NCCc3ccc(OC)c(OC)c3)c2N)cc1	28.4	–
COc1cc(NC(=O)c2nn(-c3ccc(C)cc3)c(=O)c3c2c2ccccc2n3C)cc(OC)c1OC	-21.7	–
O=C(CCC(=O)N1CC2CCCN2c2ccccc21)NCc1ccccc1Cl (stereo not drawn)	-16.5	–
O=C(Nc1cccc(F)c1)c1ccc(S(=O)(=O)N2CCCC2)cc1	6.1	–
CCN(CC)C(=O)CSc1nc2ccccc2o1	–	3.16 µM (active)
Cn1c(=O)n(C)c2cc(C(=O)Nc3ccc4c(c3)OCO4)ccc21	-14	–
COc1cccc(C(=O)c2sc3nc(-c4ccccc4)cc(C(F)(F)F)c3c2N)c1	-13.2	–
COc1cc(CN(CC2CCCO2)C(=O)c2ccccc2F)cc(OC)c1OC (stereo not drawn)	17.1	–
Oc1ccc(O)c2c(O)cccc12	–	12.6 µM (active)
O=C(NCc1ccccn1)c1ccc2nc(-c3ccco3)c(-c3ccco3)nc2c1	–	25.1 µM (active)
COc1cccc(CNC(=O)c2ccc3c(c2)sc2nc(-c4cccc(OC)c4)cn23)c1	-4.99	–
COC(=O)c1ccc(-c2nc3cc(NC(C)=O)ccc3o2)cc1	5.54	–

Structure (SMILES)	max response, negative = inhibition [%]	Potency
CN1CCN(c2ccc(S(=O)(=O)Nc3ccccc3)cc2[N+](=O)[O-])CC1	-3.45	–
C=CCn1c(C)cc(C(=O)CN2C(=O)c3ccccc3C2=O)c1C	4.29	–
COc1ccccc1CC(=O)Nc1ccc([N+](=O)[O-])cc1OC	-6.07	–
COc1cccc(-c2cc(C(=O)N/N=C/c3ccc(OC)c(COC(C)=O)c3)c3ccccc3n2)c1	-16	–
CC(C)OC(=O)c1c(NC(=O)c2ccco2)sc2c1CCCC2	-12.4	–
CN1c2ccc(Cl)cc2-c2nc(SCC(=O)Nc3cc(F)ccc3F)ncc2S1(=O)=O	–	12.6 µM (active)
O=C(NC1CCc2ccccc21)C12CN(Cc3ccccc3)CC1C(c1cccc([N+](=O)[O-])c1)=NO2 (stereo not drawn)	–	12.6 µM (active)
O=C(Cn1ncc2c3ccccc3n(Cc3ccccc3)c2c1=O)NCc1ccccn1	20.3	–
CCOc1ccc(N(CC)S(=O)(=O)N2CCCC(C(=O)Nc3ccc(C(C)=O)cc3)C2)cc1 (stereo not drawn)	-0.766	–
COc1ccc(CNC(=O)c2cc3cccc(OC)c3oc2=O)cc1	-1.78	–
Cc1ccc(F)cc1S(=O)(=O)N1CCC(c2nc3ccccc3s2)CC1	-6.75	–
Cc1ccc2onc(CC(=O)N3CCN(c4ccc(Cl)cc4)CC3)c2c1	7.92	–
CC(C)CC(NS(=O)(=O)c1ccc2c(c1)oc(=O)n2C)C(=O)NCc1ccccc1Cl (stereo not drawn)	-14	–
Cc1cc(C)c2nc(NC(=O)c3ccc4c(c3)OCO4)sc2c1	–	10 µM (active)
COc1ccc(OCC(=O)OCC(=O)Nc2ccc(S(=O)(=O)N3CCCCC3)cc2)cc1	6.2	–
O=C(CSc1nc(C2CC2)nc2ccccc12)Nc1ccc2c(c1)OCCO2	2.26	–
Cc1sc(NC(=S)NC(=O)c2cccs2)nc1-c1ccc(CC(C)C)cc1	–	10 µM (active)
Cc1ccc(OCCSc2nc(-c3cccs3)nc3cc(=O)[nH]n23)cc1Cl	3.5	–
Cc1ccc(NC(=O)c2ccc3[nH]c(C)cc(=O)c3c2)c(C)c1	-6.14	–
O=C(c1ccc2c(c1)N(Cc1ccccc1)C(=O)c1ccccc1S2(=O)=O)N1CCC(Cc2ccccc2)CC1	1.2	–
COc1ccc(C(=O)Nc2onc3c2CCCC3)cc1	-6.11	–
COC(=O)c1nc2ccccc2s1	-9.6	–

From PubChem BioAssay AID1476 (National Center for Advancing Translational Sciences (NCATS), 2009)
